Inconclusive results are not listed. Calls of active or inactive are those of the source. Calls come from the whole dose curve; as a rule, active = well fitted curve in the direction sought with a large enough effect; inconclusive = small, poorly fitted or top-dose-only effect, or another doubt; inactive = no such curve, though single readings can be large; an effect the other way counts as inactive or inconclusive.
What was measured:
[1] = SDT Cancer Cell Toxicity qHTS against the NCATS CANVASS Library (AID 1347365);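 note: SDT canine glioma cells 500 per well in 1536 well plates; nearly all actives have a fitted effect of over 60% in size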
Description: (§1) Natural products and their derivatives continue to be wellsprings of nascent therapeutic potential. However, many laboratories have limited resources for biological evaluation, leaving their previously isolated or synthesized compounds largely or completely untested. To address this issue, the Canvass library of natural products was assembled (https://tripod.nih.gov/canvass), in collaboration with academic and industry researchers, for quantitative high-throughput screening (qHTS) across a diverse set of cell-based and biochemical assays. […] The library was formatted into 1536-well plates and evaluated in 50 qHTS (in an 11-pnt concentration series) bioassays with broad scope of disease-relevant mechanisms. The resulting data set from 50 different assays was then systematically analyzed to identify overall trends and specific natural products with interesting biological activities. […] This assay uses ATP (luminescence) content to measure the cytotoxiciy of compounds on SDT dog glioma cancer cell line. […]
(§2) Cancer Cell Toxicity qHTS protocol: for cell lines G06, J3T, and SDT. […] Luminescence signal was acquired via the ViewLux plate reader (PerkinElmer) using a clear emission filter, 2 sec exposure, and 1x binning settings.

[2] = KB-3-1 Cancer Cell Toxicity qHTS against the NCATS CANVASS Library (AID 1347366); conditions: KB-3-1 viability, CellTiter-Glo luminescence, 72 h; at 15.4 µM (top of the series); note: nearly all actives have a fitted effect of over 75% in size
Description: Natural products and their derivatives continue to be wellsprings of nascent therapeutic potential. However, many laboratories have limited resources for biological evaluation, leaving their previously isolated or synthesized compounds largely or completely untested. To address this issue, the Canvass library of natural products was assembled (https://tripod.nih.gov/canvass), in collaboration with academic and industry researchers, for quantitative high-throughput screening (qHTS) across a diverse set of cell-based and biochemical assays. The pure (>85% purity by liquid chromatography/mass spectrometry [LC/MS]) Canvass library of 346 natural products were submitted by 45 academic laboratories and companies around the world. We collected pure natural products to circumvent deconvolution and structure elucidation due to time and resource limitations. The library was formatted into 1536-well plates and evaluated in 50 qHTS (in an 11-pnt concentration series) bioassays with broad scope of disease-relevant mechanisms. The resulting data set from 50 different assays was then systematically analyzed to identify overall trends and specific natural products with interesting biological activities. […]
Cancer Cell Toxicity qHTS protocol 1. […] Luminescence signal was acquired via the ViewLux plate reader (PerkinElmer) using a clear emission filter, 1 sec exposure, and 1x binning settings.

[3] = qHTS for ATAD5 Agonist screened against the NCATS CANVASS Library (AID 1347367);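 note: luciferase reporter driven by ATAD5 which rises upon DNA damage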
Method in brief: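 HEK293T cells stably carrying an ATAD5-controlled luciferase reporter (2000 cells/well) attached for 5 hr, then received compounds in an 11-point series for 16hr at 37C. Luminescence was read after a 30 min room-temperature reagent step.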

[4] = G06 Cancer Cell Toxicity qHTS against the NCATS CANVASS Library (AID 1347368); note: nearly all actives have a fitted effect of over 60% in size
Description: as §1, with “G06” for “SDT”
as §2

[5] = MCF7 Cancer Cell Toxicity qHTS against the NCATS CANVASS Library (AID 1347369); conditions: MCF7 viability, ATP luminescence (CellTiter-Glo), 72 h; at 15.3 µM (top of the series)
Method in brief: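 MCF7, 500 cells/well; cpds 11-pt qHTS; 72 hr, 37C/5% CO2; CellTiterGlo ATP luminescence.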

[6] = qHTS for ATAD5 Antagonist screened against the NCATS CANVASS Library (AID 1347370);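 note: HEK293T cells carrying an ATAD5 luciferase reporter co-treated with 10 µM 5-fluorouridine; nearly all actives have a fitted effect of over 65% in size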
Method in brief: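 HEK293T-ATAD5 luc reporter, 2000 cells/well; 5hr attach; cpd + 10 uM 5-FUrd; 16hr 37C, 5% CO2. Readouts: CellTiter-Fluor fluorescence (1hr), then Amplite luciferase luminescence (30min RT).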

[7] = J3T Cancer Cell Toxicity qHTS against the NCATS CANVASS Library (AID 1347371);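 note: J3T is a canine glioma cancer cell line seeded at 500 cells per well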
Method in brief: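 Dog glioma J3T, 500 cells/well; cpd 11-pt qHTS; 72 hr, 37C/5% CO2; CellTiterGlo ATP luminescence readout.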

[8] = target: Nuclear receptor subfamily 1 group I member 3 (Homo sapiens) (UniProt Q14994); assay: qHTS for Constitutive Androstane Receptor (CAR) Antagonist screened against the NCATS CANVASS Library (AID 1347372);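 note: cells stimulated with 50 nM CITCO agonist so inhibition reflects antagonism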
Chain of Nuclear receptor subfamily 1 group I member 3 (Homo sapiens) (Q14994 whole entry, looked up): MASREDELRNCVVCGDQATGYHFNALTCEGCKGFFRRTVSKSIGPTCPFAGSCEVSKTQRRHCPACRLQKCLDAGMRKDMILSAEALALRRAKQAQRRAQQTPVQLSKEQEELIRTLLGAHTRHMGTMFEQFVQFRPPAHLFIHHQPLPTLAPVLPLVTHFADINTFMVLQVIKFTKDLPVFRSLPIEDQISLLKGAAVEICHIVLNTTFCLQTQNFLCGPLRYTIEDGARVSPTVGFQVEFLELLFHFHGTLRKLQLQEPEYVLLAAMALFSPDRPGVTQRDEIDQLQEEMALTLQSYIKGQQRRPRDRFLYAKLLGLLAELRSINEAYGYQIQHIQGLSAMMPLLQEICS
Description: Natural products and their derivatives continue to be wellsprings of nascent therapeutic potential. However, many laboratories have limited resources for biological evaluation, leaving their previously isolated or synthesized compounds largely or completely untested. To address this issue, the Canvass library of natural products was assembled (https://tripod.nih.gov/canvass), in collaboration with academic and industry researchers, for quantitative high-throughput screening (qHTS) across a diverse set of cell-based and biochemical assays. […] The library was formatted into 1536-well plates and evaluated in 50 qHTS (in an 11-pnt concentration series) bioassays with broad scope of disease-relevant mechanisms. The resulting data set from 50 different assays was then systematically analyzed to identify overall trends and specific natural products with interesting biological activities. […]
Material: A double-stable (hCAR and CYP2B6-2.2kb) transfected cell line, derived from human hepatoma (HepG2) cells, was utilized for the duration of the quantitative high-throughput screens. […] A first readout of fluorescence signal was acquired via the ViewLux (PerkinElmer) plate reader using a FITC dichroic mirror, excitation 405/10 nm filter, and emission 540/25 nm filter; and using 65 light energy, 1 second exposure, and 2x binning settings. […]

[9] = target: Nuclear receptor subfamily 1 group I member 3 (Homo sapiens) (UniProt Q14994); assay: qHTS for Constitutive Androstane Receptor (CAR) Agonist screened against the NCATS CANVASS Library (AID 1347373);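 note: every well also contained 1.5 µM PK11195 alongside the test compound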
Method in brief: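 Luciferase read-out (ONE-Glo, 30 min RT) of CYP2B6-2.2kb promoter activity in double-stable HepG2-hCAR cells after 24hr compound exposure with 1.5uM PK11195 present; viability measured first by CellTiter-Fluor.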

[10] = qHTS for Hypoxia signaling pathway (HIF-1) antagonists against the NCATS CANVASS Library (AID 1347374);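 note: HRE-bla ME-180 cells stimulated with cobalt chloride to stabilize HIF-1alpha; nearly all actives have a fitted effect of over 60% in size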
Description: Natural products and their derivatives continue to be wellsprings of nascent therapeutic potential. However, many laboratories have limited resources for biological evaluation, leaving their previously isolated or synthesized compounds largely or completely untested. To address this issue, the Canvass library of natural products was assembled (https://tripod.nih.gov/canvass), in collaboration with academic and industry researchers, for quantitative high-throughput screening (qHTS) across a diverse set of cell-based and biochemical assays. […] We collected pure natural products to circumvent deconvolution and structure elucidation due to time and resource limitations. The library was formatted into 1536-well plates and evaluated in 50 qHTS (in an 11-pnt concentration series) bioassays with broad scope of disease-relevant mechanisms. The resulting data set from 50 different assays was then systematically analyzed to identify overall trends and specific natural products with interesting biological activities. […] The compounds were also tested for auto fluorescence that may interfere with the biological target readout resulting in potential false positives and/or negatives. […]
HIF-1 antagonist assay protocol: 1. […] The fluorescence intensity was obtained using the EnVision (PerkinElmer, Shelton, CT) plate reader using a 405 nm excitation, and 460 and 530 nm emission filters. […]

Measured: outcome

C[C@@H]1O[C@@H](OC[C@H]2O[C@@H](Oc3c(-c4ccc(O)c(O)c4)oc4cc(O)cc(O)c4c3=O)[C@H](O)[C@@H](O)[C@@H]2O)[C@H](O)[C@H](O)[C@H]1O
inactive: [1] | [2] | [3] | [4] | [5] | [6] | [7] | [8] | [9] | [10]

— PubChem BioAssay (NCATS)
